Screens as filed in PubChem.
An excerpt weighted towards active compounds, which were near 7.3% of everything screened.
HCV inh: blocks hepatitis C virus; Potency, µM (series often up to 41.8 µM), actives largely listed as inhibitors; 3.4% of 340,000 active; Huh7.5.1 HCVcc-Cre infection, luciferase reporter, 44 h; active = well fitted inhibition curve with a large enough effect; inconclusive = small, poorly fitted or top-dose-only effect, or another doubt; inactive = no such curve, though single readings can be large or run the other way
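Whole-lifecycle infectious HCVcc-Cre system; cells 1,000/well, compound then virus (~0.5 moi) added 4 h after plating, 44 h culture. Luciferase read 15 sec following 15 min substrate incubation, room temp.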
HCMV antiviral: human cytomegalovirus inhibition; activity change, negative = inhibition, % at 57.5 µM; HFF cells, HCMV-luciferase reporter, 72 h; stronger effect = lower value; 4.5% of 410,000 active; AID 1259415; in the data active = activity change below about -60%; inconclusive = no clear call, values can overlap the other calls; inactive = above about -39%
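Human foreskin fibroblasts infected with luciferase-reporter HCMV at MOI 1 PFU/cell, compounds at two doses. Luciferase measured 72 h post infection; normalized to buffer-only basal and Salinomycin (10uM) controls.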
FMDV inh: foot and mouth disease virus antiviral activity; AID 1159524; 1.2% of 410,000 active; FMDV antiviral cell-based qHTS; Potency, µM (titrated, usually from 57.9 µM), actives largely listed as inhibitors; calls by dose curve; tested in HEK293T cells; note: read-out not given here; nearly all actives have a fitted effect of over 45% in size
VACV mCherry inh: vaccinia inhibition (mCherry reporter); Vaccinia virus mCherry reporter infection, fluorescence; Potency, µM (series often up to 36.5 µM), most hits filed as inhibitors; 0.63% of 310,000 active; AID 720579; calls by dose curve; tested in A549 cells; note: nearly all actives have a fitted effect of over 35% in size
Vaccinia Venus: vaccinia inhibition (Venus reporter); Vaccinia virus Venus reporter expression, fluorescence; Potency, µM (top dose mostly 36.5 µM), most hits filed as inhibitors; 0.46% of 330,000 active; AID 720580; calls by dose curve; tested in A549 cells; note: nearly all actives have a fitted effect of over 30% in size
Each line names hits and unclear results; the compound was inactive in the other large screens.

CCCCN(C)C(=O)c1ccc(Nc2nc(C(N)Cc3ccc(C(F)(F)F)cc3)cs2)nc1 (stereo unspecified)	HCMV antiviral -75.8 (no result: HCV inh)
COc1cc(NC(=O)c2ccc(C)cc2C)ccc1NC(=O)c1cc2ccccc2o1	HCV inh inconclusive, HCMV antiviral -82 (no result: VACV mCherry inh, Vaccinia Venus)
CN1CCN(C(=O)c2cnn(-c3cccc(Cl)c3)c2C2CCN(C(=O)OC(C)(C)C)CC2)CC1	none (no result: HCV inh)
CCOc1cccc2sc(NC(=O)c3ccc(S(=O)(=O)N4CCCCC4C)cc3)nc12 (stereo unspecified)	FMDV inh inconclusive (no result: HCV inh)
Nc1c(C(=O)c2ccccc2)sc2nsc(SCCN3CCCC3)c12	HCV inh inconclusive, HCMV antiviral -91, Vaccinia Venus inconclusive
O=[N+]([O-])c1ccc(/C=N/Nc2ccnc3cc(Cl)ccc23)o1	HCV inh inconclusive, HCMV antiviral -66.1, VACV mCherry inh 15.8µM, Vaccinia Venus inconclusive
Cc1ccc(S(=O)(=O)Nc2ccc3c(c2)c(C(=O)OC(C)C)c(C)n3S(=O)(=O)c2ccc(C)cc2)cc1	none (no result: HCV inh)
CCc1ccc(NC(=O)Nc2ccc3c(c2)N(C)C(=O)CS3)cc1	HCMV antiviral -69.4
CC(=O)N1CCc2cc(S(=O)(=O)NC3CCCc4ccccc43)ccc21 (stereo unspecified)	HCV inh inconclusive, HCMV antiviral -64, FMDV inh inconclusive, VACV mCherry inh inconclusive
COc1ccc(-c2nc(CSCC(=O)N3CCN(c4cccc(C)c4C)CC3)c(C)o2)cc1OC	HCMV antiviral -93.3, FMDV inh 25.1µM, VACV mCherry inh 11.2µM, Vaccinia Venus 11.2µM (no result: HCV inh)
Cc1ccc2nc(-c3ccncc3)cc(-c3ccccc3)c2c1	HCV inh 11µM (no result: VACV mCherry inh, Vaccinia Venus)
Cc1ccc(C(=O)/C=C/c2cn(CC(O)CN3CCCCCC3)c3ccccc23)cc1 (stereo unspecified)	FMDV inh inconclusive (no result: HCV inh)
COc1ccc(C2C(C#N)=C(N)Oc3c2ccc2cccnc32)cc1OC (stereo unspecified)	HCMV antiviral -101, VACV mCherry inh 8.9µM, Vaccinia Venus inconclusive
Cc1ccc(Nc2nc(NCc3ccco3)nc3nccnc23)cc1	none (no result: HCV inh, HCMV antiviral, FMDV inh)
O=[N+]([O-])c1ccc2oc(-c3ccccc3)nc2c1	none
COc1cc(NC(=O)c2ccco2)ccc1NC(=O)c1ccccc1Cl	HCV inh inconclusive, HCMV antiviral inconclusive (no result: VACV mCherry inh)
Cc1sc2ncnc(NCC(C)(C)N3CCOCC3)c2c1C	HCV inh 5.62µM, Vaccinia Venus inconclusive (no result: VACV mCherry inh)
COc1ccccc1N1CCN(S(=O)(=O)CCNC(=O)C23CC4CC(CC(C4)C2)C3)CC1	HCV inh inconclusive, FMDV inh 14.1µM (no result: VACV mCherry inh, Vaccinia Venus)
CC(OC(=O)c1cccc(-n2cnnn2)c1)c1nc2ccccc2c(=O)[nH]1 (stereo unspecified)	HCMV antiviral -65, FMDV inh inconclusive (no result: VACV mCherry inh, Vaccinia Venus)
Cc1ccc(C)c(N2CCN(C(=O)CCS(=O)(=O)c3ccc4c(c3)NC(=O)C(C)S4)CC2)c1 (stereo unspecified)	HCV inh 2.8µM, HCMV antiviral active, FMDV inh 16µM (no result: VACV mCherry inh, Vaccinia Venus)
c1cncc(CNc2ncncc2-c2ccc3c(c2)OCO3)c1	none (no result: HCV inh, HCMV antiviral)
CCOC(=O)[C@@H]1CSCCS(=O)(=O)N1C(=O)[C@H](CC(C)C)NC(=O)OC(C)(C)C	none (no result: HCV inh, FMDV inh, VACV mCherry inh, Vaccinia Venus)
CC(C)[C@@H](C)/C=C/[C@@H](C)[C@H]1CC[C@@H]2[C@]1(C)CCC1[C@]23C=C[C@]2(C[C@@H](O)CC[C@]12C)N(c1cnccn1)O3 (stereo partly specified)	none (no result: HCV inh, FMDV inh, VACV mCherry inh, Vaccinia Venus)
O=C(COC(=O)c1cc(S(=O)(=O)N2CCCC2)ccc1O)Nc1ccc(SC(F)F)cc1	FMDV inh inconclusive (no result: VACV mCherry inh, Vaccinia Venus)
COc1cc(NC(=O)c2ccc(F)cc2)ccc1NC(=O)c1cc2ccccc2o1	HCV inh inconclusive (no result: VACV mCherry inh, Vaccinia Venus)
O=C(CN1C(=O)c2cccc3cccc1c23)Nc1cccc(F)c1	none (no result: HCV inh)
CCCCN(c1ccccc1)c1ncnc(N)c1[N+](=O)[O-]	HCMV antiviral -102 (no result: VACV mCherry inh, Vaccinia Venus)
COc1cc(NC(C)=O)ccc1-c1cc2ccccc2oc1=O	none
CCOC(=O)c1c(NC(C)=O)c2c3c(sc2n1Cc1cccc(Cl)c1)CCCC3	HCMV antiviral -83.6 (no result: HCV inh)
CC(C)COCc1ccc(O)c2ncccc12	HCV inh 2.82µM, HCMV antiviral inconclusive, VACV mCherry inh 10µM, Vaccinia Venus inconclusive
COc1ccc(NC(C)=O)cc1S(=O)(=O)NCc1ccc2c(c1)OCO2	HCMV antiviral -88 (no result: HCV inh)
COc1cc(C2NC(=O)C(C#N)=C(S)N2c2ccc(C)cc2)ccc1OC(C)C (stereo unspecified)	none
CCOc1ccc(OCC)c(NC(=O)C2CCN(S(=O)(=O)c3ccc(Br)s3)CC2)c1	none (no result: HCV inh)
COc1ccc(N2CCN(C(=O)c3ccc(COc4ccc([N+](=O)[O-])cc4)o3)CC2)cc1	HCV inh inconclusive, HCMV antiviral inconclusive, FMDV inh 28.2µM
COc1cc(-c2c(C#N)c(N)nc(SCc3ccncc3)c2C#N)cc(OC)c1OC	FMDV inh inconclusive
c1ccc(-c2ccc(N3CCCC4(CCNCC4)C3)cc2)cc1	none (no result: HCV inh, HCMV antiviral, VACV mCherry inh, Vaccinia Venus)
COc1ccc(OC)c(NC(=O)C(C)OC(=O)c2cc3ccccc3[nH]2)c1 (stereo unspecified)	HCV inh 11.2µM, FMDV inh inconclusive (no result: VACV mCherry inh, Vaccinia Venus)
O=C(COC(=O)c1ccccc1C(=O)c1ccc(Cl)cc1)NCCc1ccccc1	HCMV antiviral -76.3, VACV mCherry inh inconclusive, Vaccinia Venus inconclusive
O=C(CN1Cc2ccccc2OC(c2ccsc2)C1)NCC1OCCc2ccccc21 (stereo unspecified)	none (no result: HCV inh, HCMV antiviral)
CC(C)(CNC(=O)c1cnn(-c2nccc(-c3cc4ccccc4o3)n2)c1C1CC1)N1CCOCC1	none (no result: HCV inh, HCMV antiviral)
CCCC12CN3CC(C)(CN(C1)C3c1ccc(OCc3ccccc3)cc1)C2=O (stereo unspecified)	none (no result: HCV inh)
O=C(c1cccc(F)c1)N1CCC(c2c[nH]c3ccccc23)(c2c[nH]c3ccccc23)CC1	FMDV inh inconclusive (no result: HCV inh)
O=C1N(Cc2cccnc2)C[C@@H]2C[C@@H](c3ccc(C(F)(F)F)cc3)N3CCC[C@@]123	none
CCN1CCN(c2nc(-c3ccccn3)nc3ccccc23)CC1	none (no result: VACV mCherry inh, Vaccinia Venus)
COc1ccc(OC)c(-c2nc(C(=O)NCC3CCCO3)cc3c2[nH]c2ccccc23)c1 (stereo unspecified)	HCV inh 10µM
O=C(COc1ccc2ccc(=O)oc2c1)Nc1cccc(S(=O)(=O)N2CCCCC2)c1	HCV inh inconclusive, FMDV inh 14µM
CN(Cc1ccc(Cl)cc1Cl)C(=O)c1cccc(S(=O)(=O)N2CCN(c3ccccc3)CC2)c1	HCV inh 12.6µM, HCMV antiviral inconclusive, FMDV inh inconclusive
COC(=O)c1ccc(C[n+]2ccccc2)cc1	none
Cc1cccc(CN2C(=O)[C@H]3Cc4c([nH]c5ccccc45)C(C)(C)N3C2=O)c1	FMDV inh 35.5µM (no result: HCV inh, VACV mCherry inh, Vaccinia Venus)
